From ChEMBL document CHEMBL3988442, “University of Dundee, Small-Polar-MMV Screening Library” (2021) come the findings set out here.

This experiment relates to Leishmania donovani. Kind of experiment: Leishmania intramacrophage assay. Type of experiment: functional, organism-based. Set-up: scale not given: in the data most compounds retested in dose-response had high values.

The structures appear in SMILES notation. Hit rate of the full screen: of about 69,000 compounds, about 1,000 (1.4%) showed an effect of 50% or more. The list comes from a sample in which strong results are over-represented; it also holds similar structures and randomly drawn compounds.

In the case of `C[C@H](NC(=O)c1cnc(-c2ccccc2)nc1O)C(N)=O`, where the note is “30.3 µM, […]”, the “Percent Effect” value is 12.89%.
On to `COc1cccc2c1OCC(CNc1cc(N)nc(SC)n1)C2` (configuration not stated), for which, under “30.3 µM, […]”, the “Percent Effect” value was found to be 21.08%.
With `COc1ccccc1CNCc1nn(-c2ccccc2)c2c1CCC2`, the “Percent Effect” value (30.3 µM, […]) turned out to be 72.37%.
`CC(O)CN1CCN(C(=O)c2ccc3c(c2)COC3)CC1` (configuration not stated): the “Percent Effect” value (30 µM, 30.03 µM) turned out to be 9.428%.
Regarding `COc1cccc(N2CCC(N3CCOC(C(F)(F)F)C3)CC2)c1` (configuration not stated), where the note is “30.3 µM, […]”, the “Percent Effect” value amounted to 13.73%.
On the same count and under the same terms, for `O=C(O)C(F)(F)F.O=C(c1ncccn1)N1CCC[C@]2(C[C@@H](Oc3ncccc3F)CO2)C1` the value was -9.266%; for `Cc1cnn(CCNCC(O)c2ccc(F)c(F)c2)c1` (configuration not stated), -10.99%.
Same read-out and setting: then `Cc1ccc(C(=O)NCCS(=O)(=O)N2CCSCC2)o1`, with -11.12%.
`COc1ccc(CC(=O)N2CCC[C@@H](N)[C@@H]2c2ccccc2F)cc1.Cl`: where the note is “30.3 µM, […]”, the “Percent Effect” value was determined as 50.59%.
On to `Cc1cccc2c1N(C)C(=O)C21CC(=O)Nc2c1cnn2C(C)(C)C` (configuration not stated), for which the “Percent Effect” value (30.3 µM, […]) was -18.37%.
With `CN(C)c1ncccc1CNS(=O)(=O)c1cc(F)cc(F)c1`, the “Percent Effect” value (30 µM) worked out at 13.05%.
With `CN(C)c1ncccc1CNS(=O)(=O)c1ccc(F)c(F)c1`, the “Percent Effect” value (30 µM) amounted to 32.33%.
The same measure, in the same setting: for `CCOC(=O)c1ccc(S(=O)(=O)NCc2cccnc2N(C)C)cc1` the value was 21.62%.
With `COc1ccc(S(=O)(=O)NCc2cccnc2N(C)C)cc1F`, the “Percent Effect” value (30 µM, 30.03 µM) was found to be 58.31%.
The same measure, in the same setting: then `CCOc1ccc(S(=O)(=O)NCc2cccnc2N(C)C)cc1`, with 61.25%.
In the case of `COc1ccc(S(=O)(=O)NCc2cccnc2N(C)C)cc1`, the “Percent Effect” value (30 µM) stood at 27.65%.
Take `CC(C)CCN(C)Cc1ccccc1-c1nc(C(C)C)cc(=O)[nH]1`: the “Percent Effect” value (30.3 µM, […]) is given as 41.3%.
Regarding `CNc1cc2c(nn1)CCN(C(=O)c1coc(Br)c1)C2`, the “Percent Effect” value (30 µM) is listed as -2.691%.
On to `COCCC1(CO)CCCN(Cc2cc(C(F)(F)F)ccc2F)C1` (configuration not stated), for which the “Percent Effect” value (30.3 µM, […]) is reported as 0.4261%.
Same read-out and setting: for `O=C(Nc1cccc(CN2CCC(CO)CC2)c1)c1cc(Cl)c[nH]1` the value was 28.48%.
`COCCNC(=O)Cn1cc2c(n1)c(C)nn2C`: the “Percent Effect” value (30.3 µM, […]) was -28.68%.
In the case of `O=C(NCCSC1CCCC1)c1cc(C2CC2)on1`, the “Percent Effect” value (30.3 µM, […]) is on record as -5.763%.
Turning to `Cc1ccc2nc(C)cc(C(=O)NCc3csc(N(C)C)n3)c2c1`, the “Percent Effect” value (30.3 µM, […]) is given as 25.38%.
Take `COCCN(C)CC1CCCN1S(=O)(=O)Cc1ccccc1F` (configuration not stated): the “Percent Effect” value (30.3 µM, […]) is listed as -13.31%.
Same read-out and setting: then `O=C(c1ccco1)N1CCCC2(C1)CN(c1nncs1)CCO2` (configuration not stated), with 54.73%.
`O=C(CCO)N1CCOC2(CCCN(C(=O)c3ccco3)C2)C1` (configuration not stated): the “Percent Effect” value (30 µM, 30.03 µM) is recorded as -4.275%.
Take `CC(=O)N1CCCC2(C1)CN(c1nncs1)CCO2.O=C(O)C(F)(F)F` (configuration not stated): the “Percent Effect” value (30.3 µM, […]) was 42.05%.
On the same count and under the same terms, then `CO[C@@H]1CCN(S(=O)(=O)c2cccs2)[C@H]1Cc1cccnc1.O=C(O)C(F)(F)F`, with 35.84%.
For the compound `Cc1cccc(C)c1OCC(=O)NS(=O)(=O)c1c(C)noc1C`, the “Percent Effect” value (30 µM) stood at 12.57%.
On to `CC(C)S(=O)(=O)N1CCC(c2[nH]ncc2S(C)(=O)=O)C1` (configuration not stated), for which, for the setting “30.3 µM, […]”, the “Percent Effect” value was -8.157%.
For `COc1ccc(-c2ccccc2CCN)c(OC)c1OC`, the “Percent Effect” value (30.3 µM, […]) was determined as 95.35%.
Still for that read-out and setting: then `COc1ccc(-c2ccccc2CN)c(OC)c1`, with 18.4%.
On the same count and under the same terms, for `COc1ccc(-c2cc(CN)ccc2F)c(OC)c1OC` the value was -7.273%; for `CC(C)N1CC[C@@H]2[C@H](COCC3CC3)CN(C)C(=O)[C@@H]2CC1.O=C(O)C(F)(F)F`, 9.802%; for `CS(=O)(=O)c1ccc(NC(=O)NCCC2=CCCCC2)cc1`, 16.41%.
Take `Cc1ccc(CNC(c2ccccc2)c2nccn2C)cc1.Cl` (configuration not stated): the “Percent Effect” value (30 µM) was -15.51%.
On to `O=C(NC(CN1CCCC1)c1ccccc1)c1c(O)cc(F)cc1F` (configuration not stated), for which the “Percent Effect” value (30.3 µM, […]) stood at 5.752%.
Regarding `Cc1ccc(CNC(=O)CN2CCN(CC(O)C3CC3)CC2)cc1.Cl.Cl` (configuration not stated), the “Percent Effect” value (30 µM, 30.03 µM) was 31.99%.
For `Cn1cc(C(NCc2ccc(F)cc2)c2cccc(F)c2)cn1` (configuration not stated), the “Percent Effect” value (30.3 µM, […]) amounted to 7.526%.
Take `CNS(=O)(=O)c1cccc(C(C)NCc2ccc(F)c(F)c2)c1` (configuration not stated): where the note is “30.3 µM, […]”, the “Percent Effect” value is reported as 11.11%.
For `Cl.O=C(NCc1ccc(F)cc1)N1CCN(CC(O)C2CC2)CC1` (configuration not stated), the “Percent Effect” value (30.3 µM, […]) turned out to be 10.63%.
As for `Cc1ccc(CNC(CN2CCN(C)CC2)c2ccccc2)cc1` (configuration not stated), where the note is “30 µM, 30.03 µM”, the “Percent Effect” value is 94.58%.
On the same count and under the same terms, for `Cc1ccc(CNC(c2ccccc2)c2nccn2C)cc1C` (configuration not stated) the value was 38.71%.
For `COc1ccc(CNC(Cn2cncn2)c2ccccc2)cc1C` (configuration not stated), the “Percent Effect” value (30.3 µM, […]) was determined as 17.02%.
Turning to `O=C(O)C(F)(F)F.O=C1COC2(CCN(S(=O)(=O)C3CC3)CC2)CN1c1cccnc1`, the “Percent Effect” value (30.3 µM, […]) is on record as -7.696%.
As for `COc1ccc(C)nc1NC(=O)Cc1c(C)nn(C)c1C`, under “30.3 µM, […]”, the “Percent Effect” value is 1.753%.
For `CC(C)NC(=O)c1ccc2nnc(C3CCN(S(C)(=O)=O)C3)n2c1` (configuration not stated), where the note is “30.3 µM, […]”, the “Percent Effect” value was 33.79%.
Same read-out and setting: then `CC(Cn1cncn1)NC(=O)N1CC2(CCCC2)c2ccccc21` (configuration not stated), with 3.028%.
For the compound `COc1ccc(C2CCCN2C(=O)NCCNc2ncccn2)cc1` (configuration not stated), for the setting “30 µM, 30.03 µM”, the “Percent Effect” value is on record as 9.2%.
Turning to `COc1ccc(C2CCCN2C(=O)NCCCn2cccn2)cc1` (configuration not stated), the “Percent Effect” value (30.3 µM, […]) is on record as 9.048%.
Same read-out and setting: for `COc1ccc(C2CCCN2C(=O)NCCNc2ccccn2)cc1` (configuration not stated) the value was 69.63%.
The same measure, in the same setting: for `CC(=O)c1cccc(-n2nc(C(C)=O)c(C(C)=O)c2C)c1` the value was -0.2536%.
